# Experimental data taken from paper PMC11006913.
# Substitutions are numbered along the chain they refer to.
# Tests used:
# Experiment in all cases: PBM; 200 nM protein, PBS
# Settings in all cases: dsDNA, one strand shown
# SHOX [1] = biological target: SHOX (Homo sapiens, UniProt O15266 103-189)
# SHOX [2] = biological target: SHOX (Homo sapiens, UniProt O15266 103-189, R173C)
# PROP1 [3] = biological target: PROP1 (Homo sapiens, UniProt O75360 56-141)
# PROP1 [4] = biological target: PROP1 (Homo sapiens, UniProt O75360 56-141, R99H)
# PROP1 [5] = biological target: PROP1 (Homo sapiens, UniProt O75360 56-141, F88S)
# NKX3-2 [6] = biological target: NKX3-2 (Homo sapiens, UniProt P78367 192-278, P234S)
# NKX3-2 [7] = biological target: NKX3-2 (Homo sapiens, UniProt P78367 192-278)
# VAX1 [8] = biological target: VAX1 (Homo sapiens, UniProt Q5SQQ9 86-172)
# VAX1 [9] = biological target: VAX1 (Homo sapiens, UniProt Q5SQQ9 86-172, K157R)
# CRX [10] = biological target: CRX (Homo sapiens, UniProt O43186 26-111)
# VENTX [11] = biological target: T1, VENTX (Homo sapiens, UniProt O95231 78-163, R121Q)
# T1 sequence: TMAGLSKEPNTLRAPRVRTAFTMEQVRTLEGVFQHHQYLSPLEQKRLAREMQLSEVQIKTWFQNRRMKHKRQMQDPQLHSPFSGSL
# VENTX [12] = biological target: T2, VENTX (Homo sapiens, UniProt O95231 78-163)
# T2 sequence: T1 sequence with Q44R
# VENTX [13] = biological target: T3, VENTX (Homo sapiens, UniProt O95231 78-163, Y115F)
# T3 sequence: T1 sequence with Y38F, Q44R
# HOXB9 [14] = biological target: HOXB9 (Homo sapiens, UniProt P17482 171-250)
# CRX [15] = biological target: CRX (Homo sapiens, UniProt O43186 26-111, E42D)
# PITX2 = PITX2 (Homo sapiens, UniProt Q99697 72-157)
# HOXB9 [16] = biological target: HOXB9 (Homo sapiens, UniProt P17482 171-250, R186Q)
# CRX [17] = biological target: CRX (Homo sapiens, UniProt O43186 26-111, R41L)
# Sequence of CRX (Homo sapiens, UniProt O43186 26-111, R41L) (O43186 26-111 R41L): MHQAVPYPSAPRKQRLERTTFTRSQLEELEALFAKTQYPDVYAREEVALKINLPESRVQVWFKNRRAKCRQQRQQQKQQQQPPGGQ
# Sequence of SHOX (Homo sapiens, UniProt O15266 103-189, R173C) (O15266 103-189 R173C): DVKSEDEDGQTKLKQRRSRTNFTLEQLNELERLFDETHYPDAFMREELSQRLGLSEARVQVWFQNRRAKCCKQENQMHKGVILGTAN
# Sequence of PROP1 (Homo sapiens, UniProt O75360 56-141, F88S) (O75360 56-141 F88S): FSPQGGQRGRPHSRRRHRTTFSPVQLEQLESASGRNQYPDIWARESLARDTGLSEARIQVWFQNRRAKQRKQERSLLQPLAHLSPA
# Sequence of PROP1 (Homo sapiens, UniProt O75360 56-141, R99H) (O75360 56-141 R99H): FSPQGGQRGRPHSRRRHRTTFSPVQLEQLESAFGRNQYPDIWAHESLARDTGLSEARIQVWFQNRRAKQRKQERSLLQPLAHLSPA
# Sequence of PROP1 (Homo sapiens, UniProt O75360 56-141) (O75360 56-141): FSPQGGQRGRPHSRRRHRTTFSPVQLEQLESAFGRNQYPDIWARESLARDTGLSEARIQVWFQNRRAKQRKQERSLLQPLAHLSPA
# Sequence of SHOX (Homo sapiens, UniProt O15266 103-189) (O15266 103-189): as the sequence (O15266 103-189 R173C) above, with C71R counted along it
# Sequence of NKX3-2 (Homo sapiens, UniProt P78367 192-278) (P78367 192-278): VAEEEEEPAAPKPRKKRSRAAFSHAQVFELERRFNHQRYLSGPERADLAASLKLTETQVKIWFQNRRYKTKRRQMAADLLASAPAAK
# Sequence of NKX3-2 (Homo sapiens, UniProt P78367 192-278, P234S) (P78367 192-278 P234S): as the sequence (P78367 192-278) above, with P43S counted along it
# Sequence of VAX1 (Homo sapiens, UniProt Q5SQQ9 86-172, K157R) (Q5SQQ9 86-172 K157R): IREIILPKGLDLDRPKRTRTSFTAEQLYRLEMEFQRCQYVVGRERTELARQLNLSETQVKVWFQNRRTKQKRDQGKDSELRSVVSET
# Sequence of VAX1 (Homo sapiens, UniProt Q5SQQ9 86-172) (Q5SQQ9 86-172): as the sequence (Q5SQQ9 86-172 K157R) above, with R72K counted along it
# Sequence of HOXB9 (Homo sapiens, UniProt P17482 171-250, R186Q) (P17482 171-250 R186Q): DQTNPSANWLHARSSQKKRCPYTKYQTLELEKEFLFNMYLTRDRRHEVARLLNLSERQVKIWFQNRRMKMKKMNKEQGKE
# Sequence of HOXB9 (Homo sapiens, UniProt P17482 171-250) (P17482 171-250): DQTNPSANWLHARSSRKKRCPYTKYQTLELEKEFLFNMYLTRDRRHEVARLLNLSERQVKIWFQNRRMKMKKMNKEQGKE
# Sequence of CRX (Homo sapiens, UniProt O43186 26-111) (O43186 26-111): as the sequence (O43186 26-111 R41L) above, with L16R counted along it
# Sequence of CRX (Homo sapiens, UniProt O43186 26-111, E42D) (O43186 26-111 E42D): as the sequence (O43186 26-111 R41L) above, with L16R, E17D counted along it
sequence,measurement,setting,value
CACCGGGG,binding signal,SHOX [1],"7.32 upbm affinity estimate (log intensity, higher = more binding, comparable within an allelic series)"
same,binding signal,SHOX [2],"7.13 upbm affinity estimate (log intensity, higher = more binding, comparable within an allelic series)"
same,binding signal,PROP1 [3],"6.79 upbm affinity estimate (log intensity, higher = more binding, comparable within an allelic series)"
same,binding signal,PROP1 [4],"6.87 upbm affinity estimate (log intensity, higher = more binding, comparable within an allelic series)"
same,binding signal,PROP1 [5],"6.47 upbm affinity estimate (log intensity, higher = more binding, comparable within an allelic series)"
GCATGGCC,binding signal,SHOX [1],"7.2 upbm affinity estimate (log intensity, higher = more binding, comparable within an allelic series)"
same,binding signal,SHOX [2],"7.2 upbm affinity estimate (log intensity, higher = more binding, comparable within an allelic series)"
CTCCGAAC,binding signal,SHOX [1],"7.18 upbm affinity estimate (log intensity, higher = more binding, comparable within an allelic series)"
same,binding signal,SHOX [2],"7.23 upbm affinity estimate (log intensity, higher = more binding, comparable within an allelic series)"
CCAGGGCG,binding signal,SHOX [1],"7.04 upbm affinity estimate (log intensity, higher = more binding, comparable within an allelic series)"
same,binding signal,SHOX [2],"7.02 upbm affinity estimate (log intensity, higher = more binding, comparable within an allelic series)"
same,binding signal,PROP1 [3],"6.67 upbm affinity estimate (log intensity, higher = more binding, comparable within an allelic series)"
same,binding signal,PROP1 [4],"6.55 upbm affinity estimate (log intensity, higher = more binding, comparable within an allelic series)"
same,binding signal,PROP1 [5],"6.42 upbm affinity estimate (log intensity, higher = more binding, comparable within an allelic series)"
same,binding signal,NKX3-2 [6],"10.3 upbm affinity estimate (log intensity, higher = more binding, comparable within an allelic series)"
same,binding signal,NKX3-2 [7],"10.2 upbm affinity estimate (log intensity, higher = more binding, comparable within an allelic series)"
ACCTGAGG,binding signal,SHOX [1],"7.18 upbm affinity estimate (log intensity, higher = more binding, comparable within an allelic series)"
same,binding signal,SHOX [2],"7.27 upbm affinity estimate (log intensity, higher = more binding, comparable within an allelic series)"
GCGTTAAA,binding signal,SHOX [1],"8.14 upbm affinity estimate (log intensity, higher = more binding, comparable within an allelic series)"
same,binding signal,SHOX [2],"7.56 upbm affinity estimate (log intensity, higher = more binding, comparable within an allelic series)"
CCAAACGG,binding signal,SHOX [1],"7.11 upbm affinity estimate (log intensity, higher = more binding, comparable within an allelic series)"
same,binding signal,SHOX [2],"7.21 upbm affinity estimate (log intensity, higher = more binding, comparable within an allelic series)"
CTGAGGCA,binding signal,SHOX [1],"7.29 upbm affinity estimate (log intensity, higher = more binding, comparable within an allelic series)"
same,binding signal,SHOX [2],"7.31 upbm affinity estimate (log intensity, higher = more binding, comparable within an allelic series)"
AGGGTCGG,binding signal,SHOX [1],"7.15 upbm affinity estimate (log intensity, higher = more binding, comparable within an allelic series)"
same,binding signal,SHOX [2],"7.14 upbm affinity estimate (log intensity, higher = more binding, comparable within an allelic series)"
AGGTCCCC,binding signal,SHOX [1],"7.19 upbm affinity estimate (log intensity, higher = more binding, comparable within an allelic series)"
same,binding signal,SHOX [2],"7.17 upbm affinity estimate (log intensity, higher = more binding, comparable within an allelic series)"
CTTGGCCC,binding signal,SHOX [1],"7.14 upbm affinity estimate (log intensity, higher = more binding, comparable within an allelic series)"
same,binding signal,SHOX [2],"7.2 upbm affinity estimate (log intensity, higher = more binding, comparable within an allelic series)"
ACCCGGAC,binding signal,SHOX [1],"7.09 upbm affinity estimate (log intensity, higher = more binding, comparable within an allelic series)"
same,binding signal,SHOX [2],"7.17 upbm affinity estimate (log intensity, higher = more binding, comparable within an allelic series)"
GAACGCGC,binding signal,SHOX [1],"7.22 upbm affinity estimate (log intensity, higher = more binding, comparable within an allelic series)"
same,binding signal,SHOX [2],"7.23 upbm affinity estimate (log intensity, higher = more binding, comparable within an allelic series)"
CCTTTCCC,binding signal,SHOX [1],"7.21 upbm affinity estimate (log intensity, higher = more binding, comparable within an allelic series)"
same,binding signal,SHOX [2],"7.11 upbm affinity estimate (log intensity, higher = more binding, comparable within an allelic series)"
same,binding signal,PROP1 [3],"6.78 upbm affinity estimate (log intensity, higher = more binding, comparable within an allelic series)"
same,binding signal,PROP1 [4],"6.87 upbm affinity estimate (log intensity, higher = more binding, comparable within an allelic series)"
same,binding signal,PROP1 [5],"6.77 upbm affinity estimate (log intensity, higher = more binding, comparable within an allelic series)"
CGGGCGTC,binding signal,SHOX [1],"7.36 upbm affinity estimate (log intensity, higher = more binding, comparable within an allelic series)"
same,binding signal,SHOX [2],"7.21 upbm affinity estimate (log intensity, higher = more binding, comparable within an allelic series)"
same,binding signal,NKX3-2 [6],"10.6 upbm affinity estimate (log intensity, higher = more binding, comparable within an allelic series)"
same,binding signal,NKX3-2 [7],"10.5 upbm affinity estimate (log intensity, higher = more binding, comparable within an allelic series)"
CCAATCAC,binding signal,SHOX [1],"8.6 upbm affinity estimate (log intensity, higher = more binding, comparable within an allelic series)"
same,binding signal,SHOX [2],"7.61 upbm affinity estimate (log intensity, higher = more binding, comparable within an allelic series)"
same,binding signal,VAX1 [8],"8.98 upbm affinity estimate (log intensity, higher = more binding, comparable within an allelic series)"
same,binding signal,VAX1 [9],"8.89 upbm affinity estimate (log intensity, higher = more binding, comparable within an allelic series)"
CTCTCCTC,binding signal,SHOX [1],"7.22 upbm affinity estimate (log intensity, higher = more binding, comparable within an allelic series)"
same,binding signal,SHOX [2],"7.21 upbm affinity estimate (log intensity, higher = more binding, comparable within an allelic series)"
CCGCGCCA,binding signal,SHOX [1],"7.12 upbm affinity estimate (log intensity, higher = more binding, comparable within an allelic series)"
same,binding signal,SHOX [2],"7.11 upbm affinity estimate (log intensity, higher = more binding, comparable within an allelic series)"
CCACCTCG,binding signal,SHOX [1],"7.13 upbm affinity estimate (log intensity, higher = more binding, comparable within an allelic series)"
same,binding signal,SHOX [2],"7.18 upbm affinity estimate (log intensity, higher = more binding, comparable within an allelic series)"
AGCTGTCC,binding signal,SHOX [1],"7.1 upbm affinity estimate (log intensity, higher = more binding, comparable within an allelic series)"
same,binding signal,SHOX [2],"7.23 upbm affinity estimate (log intensity, higher = more binding, comparable within an allelic series)"
CCGGGAAA,binding signal,SHOX [1],"7.25 upbm affinity estimate (log intensity, higher = more binding, comparable within an allelic series)"
same,binding signal,SHOX [2],"7.26 upbm affinity estimate (log intensity, higher = more binding, comparable within an allelic series)"
GGATTACA,binding signal,CRX [10],"13.1 upbm affinity estimate (log intensity, higher = more binding, comparable within an allelic series)"
same,binding signal,VENTX [11],"9.08 upbm affinity estimate (log intensity, higher = more binding, comparable within an allelic series)"
same,binding signal,VENTX [12],"9.3 upbm affinity estimate (log intensity, higher = more binding, comparable within an allelic series)"
same,binding signal,VENTX [13],"9.18 upbm affinity estimate (log intensity, higher = more binding, comparable within an allelic series)"
same,binding signal,HOXB9 [14],"9.44 upbm affinity estimate (log intensity, higher = more binding, comparable within an allelic series)"
same,binding signal,CRX [15],"13 upbm affinity estimate (log intensity, higher = more binding, comparable within an allelic series)"
same,binding signal,PITX2,"12.8 upbm affinity estimate (log intensity, higher = more binding, comparable within an allelic series)"
same,binding signal,HOXB9 [16],"9.52 upbm affinity estimate (log intensity, higher = more binding, comparable within an allelic series)"
same,binding signal,CRX [17],"13 upbm affinity estimate (log intensity, higher = more binding, comparable within an allelic series)"
